High-throughput results from PubChem BioAssay.
PV pol inh – poliovirus RdRp elongation inhibitors, primary screen, biochemical, fluorescence polarization, total intensity; 150,000 tested, 0.66% active; poliovirus polymerase elongation; stronger effect = lower value; % elongation, % (compound at 16.7 µg/mL); Genome polyprotein (Poliovirus type 1 (strain Mahoney)), P03300; in the data active = % elongation below about 90%
MbtI inh – MbtI salicylate synthase inhibitors, primary screen, biochemical, fluorescence intensity; inhibition, % (test concentration not listed); AID 493033, 2011; 100,000 tested, 0.89% active; P9WFX0; purified MbtI enzyme, fluorescence intensity read-out; in the data active = inhibition mostly above about 56%, no sharp cut-off; inactive = mostly below about 77%
Target sequence (P9WFX0 whole entry, looked up): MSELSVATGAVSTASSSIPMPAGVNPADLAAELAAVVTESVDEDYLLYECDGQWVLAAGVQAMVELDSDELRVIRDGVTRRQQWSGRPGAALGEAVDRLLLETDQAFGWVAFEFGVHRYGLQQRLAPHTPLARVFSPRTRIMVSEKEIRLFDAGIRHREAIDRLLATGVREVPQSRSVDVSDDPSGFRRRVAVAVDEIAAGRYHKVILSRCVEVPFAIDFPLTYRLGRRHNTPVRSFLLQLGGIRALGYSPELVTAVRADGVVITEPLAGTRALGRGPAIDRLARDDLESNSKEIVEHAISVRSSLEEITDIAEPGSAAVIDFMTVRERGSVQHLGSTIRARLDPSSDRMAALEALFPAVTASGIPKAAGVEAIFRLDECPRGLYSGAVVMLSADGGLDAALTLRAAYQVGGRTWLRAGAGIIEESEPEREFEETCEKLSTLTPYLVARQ
AID504770 – growth inhibition of E. coli YBA685, primary screen, V. cholerae RctB inhibitors | 130,000 tested, 0.27% active | z-score (no concentration beside the values) | E. coli YBA685 rctB-dependent plasmid, OD600 growth, 3 h; stronger effect = lower value; in the data active = z-score below about -2, passing the limit was not always enough
MenB inh – M. tuberculosis MenB inhibitors, primary screen, biochemical, absorbance; inhibition, % (test concentration not listed); MenB enzyme assay, absorbance read-out; 100,000 tested, 0.43% active; 1,4-dihydroxy-2-naphthoyl-CoA synthase (Mycobacterium tuberculosis (strain ATCC 25618 / …; AID 540299, 2011; in the data active = inhibition above about 21%, passing the limit was not always enough
An asterisk follows results filed as active; . = no result shown. The list is not random: actives were taken first. Their share in the collection is about 1.4%.

SMILES	PV pol inh	MbtI inh	AID504770	MenB inh
CCCN1CCCc2cc(CN)ccc21	26*	31	-0.5	-77
O=C(CC(C(=O)O)c1cccc(Cl)c1)c1ccccc1 (stereo not drawn)	.	.	0.2	.
CC(C)(C)C(=O)N(Cc1nc(-c2ccccc2)no1)C1CCCCC1	104	-5	0.5	-19
COc1ccc2[nH]c(=O)c(CN(CCO)S(=O)(=O)c3ccc(Cl)c(C(F)(F)F)c3)cc2c1	100	23	1	33*
COc1ccc(C2C(C#N)=C(N)OC(C3CC3)=C2C#N)cc1 (stereo not drawn)	104	-21	-0.85	-5
Cc1ccc2[nH]cc(CCNS(C)(=O)=O)c2c1	102	14	0.8	26*
Cc1cc(C)c2c(=O)n(-c3ccccc3)[nH]c2n1	101	52*	0.2	-49
CC1SC(=S)NN1c1ccccc1 (stereo not drawn)	98	88*	-0.7	.
Cc1cc(C)c(C(=O)O)c(=S)[nH]1	102	89*	-2.5*	-22
O=C(Oc1ccc(C=Nc2ccccc2Br)cc1)c1ccccn1	.	.	0.65	.
CC(NC(=O)c1ccc(F)cc1)C(=O)O (stereo not drawn)	102	49	0.75	38*
O=C1c2ccccc2C(=O)N1c1ccccc1	101	1	0.75	-34
Cc1ccc(SC#N)c(N)n1	.	.	-2.5*	.
O=C1C=CC(=O)N1c1ccccc1	102	99*	-7*	-3
CC(=Nc1ccccc1)C1=C(O)CCCC1=O	103	3	-0.55	0
Cc1nnc(SCc2ccc(C(=O)c3ccc(F)cc3)cc2)[nH]c1=O	.	.	0.55	.
Cc1ccc(S(=O)(=O)Nc2cc(Sc3ncn[nH]3)c(O)cc2C)cc1	111	54*	0.7	3
C=CCn1c(COc2ccccc2)n[nH]c1=S	104	.	-0.65	-40
NCc1ccc(C(=O)O)o1	100	-7	0.75	-22
COCCN1C(=O)C=CC1=O	100	62*	-3.5*	.
CCCNC(=O)CSc1nnc(C)o1	101	12	-0.5	-9
CCCCCCSc1n[nH]c(=O)[nH]c1=O	86*	-8	-0.4	-9
Clc1ccc(C2=NNC(=NCc3ccc4c(c3)OCO4)SC2)cc1	85*	47	-0.7	-29
Clc1cccc(N2CCN(c3c4c(nc5nncn35)CCC4)CC2)c1	104	.	.	.
O=c1c2ccccc2n2c(=O)[nH]nc2n1Cc1ccc(F)cc1	98	3	0.65	-6
SMILES	PV pol inh	MbtI inh	AID504770	MenB inh
COC(=O)C(CO)NS(=O)(=O)c1ccc(C)cc1 (stereo not drawn)	.	.	-0.9	.
N#Cc1ccc(-c2cccnc2)n(CC(=O)N2CCOCC2)c1=O	101	27	1.1	42*
CCOc1cc(CNCC(c2ccc(OC)cc2)N2CCCCC2)ccc1OC(C)C(=O)N(C)C (stereo not drawn)	99	-11	0.6	49*
CC(C)n1cc(-c2noc(-c3cccs3)n2)c(=O)n(Cc2ccccc2)c1=O	106	-6	-0.6	-25
COc1ccccc1CN(C)CCN	101	2	-0.6	75*
O=C(NCCSc1ccc(Cl)cc1)Nc1ccccc1	100	-6	-4.5*	3
O=C(COC(=O)c1ccccc1NCc1ccco1)c1ccc(Cl)cc1	106	-37	-0.5	-30
O=C1CCC(C(=O)N=c2sccn2Cc2ccc(Cl)cc2Cl)=NN1	109	21	0.7	-15
O=C(Nc1scc(-c2cccs2)c1C(=O)O)c1cccs1	100	.	-1	-21
CCC1CCCCN1CCCNC(=O)c1cn(C)c2ccc(S(=O)(=O)N(C)C3CCCCC3)cc2c1=O (stereo not drawn)	30*	.	.	.
CC1CCN(Cc2ccc(NC(=O)Nc3cn(C)c(=O)c4ccccc34)cc2)CC1	101	-29	-0.4	-11
COCC(C)n1c(COc2ccccc2F)nnc1SCC(=O)NC(=O)NC1CCCCC1 (stereo not drawn)	99	-11	0	-21
CCOC(=O)c1cnc2ccc(OCC)cc2c1NCCN(C)C	101	35	-0.95	-9
CN(C)C(CNC1CC2CC1C1CCCC21)c1ccco1 (stereo not drawn)	98	-2	-0.25	-14
O=C1c2ccccc2C(=O)N1SSN1C(=O)c2ccccc2C1=O	85*	47	0.25	-1
O=C1CCCC(O)=C1C1(O)C(=O)c2ccccc2C1=O	79*	-5	-1.4	-2
CCOc1ccc(CN2CCc3nc(N4CCN(c5ccccn5)CC4)ncc3C2)cc1OC	13*	.	.	.
NC(=O)CCS(=O)(=O)c1ccccc1	105	-1	-1.1	-19
CC1(C)CC2CC(C)(CN2C(=O)c2cc(-c3ccccc3)on2)C1 (stereo not drawn)	105	-19	1.9	-45
CCc1ccccc1Nc1nc(-c2c(C)nc3sccn23)cs1	101	49	2.1	-5
Cc1ccc(CNC(=O)Nc2cn(CC(C)C)c(=O)c3ccccc23)cc1	28*	.	.	.
CCOC(=O)c1sc(CN2CCN(c3cccc(Cl)c3)CC2)nc1C	.	.	1	.
CCC(c1nnc(SCC(=O)NCCc2ccc(Cl)cc2Cl)o1)N(C)C (stereo not drawn)	101	79*	-0.3	-17
CCC(=O)C1=C(c2ccccc2)N(C(=O)CC)n2cnnc2S1	104	-9	-1.5	-17
CC1CCCCN1Cc1ccc(-c2nn[nH]n2)cc1 (stereo not drawn)	.	-11	-0.55	.
SMILES	PV pol inh	MbtI inh	AID504770	MenB inh
N#Cc1c(SCCCOc2ccccc2)sc2c(=O)[nH]c(=O)[nH]c12	103	.	-0.85	21*
Cc1ccc2nc(SCC(N)=O)oc2c1	101	3	0.65	33*
C=CCN1C(=O)/C(=C\c2ccc(OC)cc2)C(=O)NC1=S	99	95*	-0.8	-160
CCn1cc(C(=O)O)c(=O)c2cnc(N3CCN(C(=S)NCc4ccccc4)CC3)nc21	102	-4	-3.4*	-18
NC(=O)Cc1csc(N)n1	99	8	-0.15	-2
O=C(O)CCC(C(=O)O)N1C(=O)/C(=C/C=C/c2ccco2)SC1=S (stereo not drawn)	89*	11	0.75	-202
O=c1c(=NO)c(=O)c2ccccc12	32*	16	2.2	-16
O=C(Nc1csc2ccccc12)NC1CCN(Cc2ccccc2)CC1	.	.	0.9	.
Clc1nsc2ccccc12	.	96	-0.9	-42
S=c1c(Cl)c(Cl)cnn1Cc1ccccc1	67*	.	0	-50
CSCCC(NS(=O)(=O)c1ccc2c(c1)oc(=O)n2C)C(=O)N1CCN(c2ccc(C(C)=O)cc2)CC1 (stereo not drawn)	105	.	.	.
